High-throughput results: PubChem, Broad Institute
Tgondii IFNg – blocks Toxoplasma gondii growth in the presence of IFN-gamma. activity change, negative = inhibition, % (concentration not given with the values). Toxoplasma gondii growth in IFN-gamma-treated host cells; hits give low values. hit rate 3.8% among 69,000. AID 1259416; in the data active = activity change below about -70%, passing the limit was not always enough;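 note: host cells are HeLa cells infected with Toxoplasma gondii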
Active calls of the source: *; i = inactive; ! = a repeat was not active. This is one part of a sample in which hits are shown more often than they occur.

SMILES	Tgondii IFNg
CCC(C)n1nc(NC(C)=O)c2cc3cc(C)ccc3nc21 (configuration not stated)	-10
Cc1cnc(N2CCOCC3(CCN(c4ccccn4)C3)C2)nc1 (configuration not stated)	147
CN1CCc2ccccc2Cc2[nH]c3ccccc3c2CC1	7
COc1ccccc1-c1ccc2c(c1)[C@H]1[C@H](CCN1C(=O)C1CCC1)[C@H](CO)N2	-71*
Cc1ccc(C)c(C(=O)Nc2ccc(-c3nc(Cn4cccn4)c(C)o3)cc2)c1	127
CSc1scc(NS(=O)(=O)c2ccc(Cl)cc2)c1S(=O)(=O)C(C)C	-47
CCOCC1CN(C(=O)COc2ccccc2)Cc2c1cnn2C (configuration not stated)	-2
CCN1CC(CNC(=O)c2cc(NC(=O)C(C)C)cc3nc(C)n(Cc4ccccc4)c23)CC1=O (configuration not stated)	0
CCC/C=C/c1cccc(C(=O)NCC)c1	19
CCCCNC(=O)CCC1N=C2c3ccccc3N=C(SCc3ccc(F)cc3)N2C1=O (configuration not stated)	-4
CC(C)C1N(C(=O)CN2CCN(C)CC2)CCCN1S(=O)(=O)c1ccccc1 (configuration not stated)	23
CC(C(=O)NCc1ccoc1)N(c1ccccc1)S(C)(=O)=O (configuration not stated)	-4
O=c1ccc2cc(S(=O)(=O)N3CCCC3)ccc2[nH]1	i
CCc1ccc(CN(CCOC)C(=O)c2cn(C)c3ccccc3c2=O)cc1	6
CN(CCCn1cccn1)C(=O)c1cc(Cn2ccc3ccccc32)[nH]n1	-4
COCCc1ncc(CN(Cc2ccncc2)Cc2ccc3c(c2)OCO3)cn1	-71*
O=C1CCc2cc(S(=O)(=O)Nc3ccc(Br)cc3)cc3c2N1CC3	243
CCOC(=O)c1cnc(SCC(=O)Nc2ccc(C(C)=O)cc2)nc1N	0
COc1ccccc1-c1noc(-c2nnn(Cc3nc(-c4ccccc4OC)oc3C)c2C)n1	4
COc1ccc(C(=O)N2CCN(c3cccc(C(F)(F)F)c3)CC2)cc1OC	-79*
CN(C)CCOc1ccc(/C(=C(/CCCl)c2ccccc2)c2ccccc2)cc1	-88*
CCOC(=O)c1cnc2ccc(C(=O)OC)cc2c1Nc1ccc2c(c1)OCCO2	-72*!
C[C@H]1CN([C@@H](C)CO)C(=O)Cc2cc(NC(=O)C3CCCCC3)ccc2O[C@@H]1CN(C)Cc1ccc(Cl)c(Cl)c1	-40
CCn1c(-c2cc(NC(=O)c3cccnc3)n[nH]2)cc2ccccc21	-105*
CC1=C(C(=O)Nc2ccccc2F)C2(CCN(C(C)C)CC2)OC1=O	35
SMILES	Tgondii IFNg
CCN1CCC2(CC1)OC(=O)C(C)=C2C(=O)Nc1ccc(OC)cc1OC	178
CC(=O)N1CCC(C(=O)NCc2ccccc2)(N(Cc2cccc(F)c2)C(=O)c2ccc(C)cc2)CC1	-33
C[C@@H]1CN([C@H](C)CO)C(=O)c2cc(C3=CCCC3)cnc2O[C@@H]1CN(C)C(=O)Nc1ccc(C(F)(F)F)cc1	-48
Cc1ccc(C)c(-c2coc(-c3ccc(NC(=O)c4ccccc4)cc3)n2)c1	-28
CCOc1ccc(CC(=O)N2CCN(S(=O)(=O)c3cc4c5c(c3)CCC(=O)N5CCC4)CC2)cc1	-19
O=S(=O)(c1ccc(Cl)s1)N1CCC2(CC1)NCCN=C2NCc1cc(F)cc(F)c1	-7
CCOc1cc2ncc(C#N)c(Nc3ccc(F)c(Cl)c3)c2cc1NC(=O)/C=C/CN(C)C	-77*
COc1cccc(-c2nc3c(s2)CN(C(=O)NC2CCCCC2)CC3)c1	-17
Cc1ccc2ncnc(NCCC(=O)NC(C)c3ccc4c(c3)CCCO4)c2c1 (configuration not stated)	-64
COCCN1C(=O)CCc2cc(NC(=O)c3ccc(Cl)s3)ccc21	-78*
CC/C(=C(\c1ccc(O)cc1)c1ccc(OCCN(C)C)cc1)c1ccccc1	-98*
C[C@@H]1CCCCO[C@@H](CN(C)Cc2ccc(Cl)c(Cl)c2)[C@@H](C)CN([C@@H](C)CO)C(=O)c2cc(NS(=O)(=O)c3cccs3)ccc2O1	278
COC1COC2(CCN(S(=O)(=O)c3ccc(F)cc3)CC2)C1 (configuration not stated)	2
CC(C)N1CCC2(CC1)CN(C(=O)Nc1ccccc1)Cc1ccccc12	-52
COc1ccc(-c2cc(F)c(OC)c(F)c2)cn1	-9
O=C(Nc1ccc(F)cc1F)c1c(O)c2cccnc2n(-c2ccccc2)c1=O	-44
Cc1c(C(=O)C(F)(F)F)c2ccccc2n1CC(=O)N1CCc2ccccc21	-4
Clc1ccc(OCc2ccsc2Cn2cccc2)cc1	-26
COc1ccc(S(=O)(=O)N(C)C[C@@H]2OCCCC[C@@H](C)Oc3ccc(NC(=O)Cc4ccccc4)cc3C(=O)N([C@H](C)CO)C[C@@H]2C)cc1	3
Cc1ccc(NC(=O)N2CCc3nc(-c4ccccc4)sc3C2)cc1C	101
CCN(CC)C(=O)c1cc(=O)n(CC(=O)Nc2ccc(C)cc2)c2ccccc12	21
CN(C)C(=O)CO[C@H]1CCN(c2ncccn2)C[C@@H]1Cc1ccccc1	-2
O=C(C1Cc2ccccc2O1)N1CCC(n2cc(-c3ccccc3)nn2)CC1 (configuration not stated)	-1
Cc1cc(Nc2cc(N3CCN(C)CC3)nc(/C=C/c3ccccc3)n2)n[nH]1	-74*
COc1cc(C(=O)Nc2ccc(-c3nc(-c4ccccc4)co3)cc2)cc(OC)c1OC	-20
SMILES	Tgondii IFNg
COc1cc(NC(=O)CSc2nnc(C)s2)c(C(=O)O)cc1OC	73
COc1cc(Nc2c(C#N)cnc3cc(OCCCN4CCN(C)CC4)c(OC)cc23)c(Cl)cc1Cl	-79*
CN(C)C(=O)N1CC2(CCN(S(=O)(=O)N(C)C)CC2)C2(CCN(C)C2=O)C1 (configuration not stated)	-3
CCOC(=O)c1cccnc1-c1ccc(-c2ccn[nH]2)cc1	7
CCCC(=O)Nc1ccc2c(c1)C(=O)N(C)C[C@@H](OC)[C@H](C)CN(C(=O)c1ccccn1)[C@H](C)CO2	4
CC1N(Cc2cccnc2)C(=O)COC12CCN(Cc1cnn(C)c1)CC2 (configuration not stated)	4
O=C(NCc1ccc(N2CCOCC2)cc1)c1csc(-c2ccc(N3CCCC3)nc2)n1	84
COc1ccc(CN2CCCC2c2cc3cccnc3[nH]2)c(OC)c1 (configuration not stated)	75
CCCCc1ncc(-c2nccn2CCc2ccccn2)[nH]1	-58
CC(C)CNC(=O)c1nc2c(s1)CCN(C(=O)NCc1ccccc1)CC2	-84*
C[C@@H]1CN([C@H](C)CO)C(=O)c2ccccc2-c2ccccc2CO[C@@H]1CN(C)C(=O)Nc1ccc(-c2ccccc2)cc1	-74*
CN(CC1(CO)CCCC1)C(=O)Cc1ccncc1	28
CCc1nc(C)c(C(=O)N(C)Cc2ccc3nsnc3c2)o1	-3
Cc1ccccc1N(CC(=O)NCCc1ccccc1)C(=O)c1ccc(N2CCCC2)nc1	-16
Cc1cnn(Cc2nc(-c3ccc(NC(=O)c4cccc(F)c4)cc3)oc2C)c1	-75*
CCN1CCC(CNS(=O)(=O)c2cccc(C(=O)NC)c2)C1 (configuration not stated)	-4
OCCNC(=S)NC1CC2C=CC1C2 (configuration not stated)	-7
Cc1oc(-c2ccccc2)nc1CN1C(=O)C(O)(c2ccccc2)c2ccccc21 (configuration not stated)	-36
CC(C)C(NC(=O)c1cccc(-n2cnnc2)c1)c1cccs1 (configuration not stated)	115
CC(=O)N1CCCC2(CCN(S(=O)(=O)c3cn(C)cn3)C2)C1 (configuration not stated)	-14
CCCOc1ccc(-c2noc(-c3c(O)c4ccccc4[nH]c3=O)n2)cc1	18
CC(=O)c1c(C)nn(CCC(=O)N2CCCC(O)(CN(C)C)C2)c1C (configuration not stated)	-3
Fc1ccc([C@@H]2CCNC[C@H]2COc2ccc3c(c2)OCO3)cc1	-35
OCCOCc1ncn2c1CN(Cc1ccncc1)CCC2	35
CCN(CC)c1ncnc2c1cnn2CC(=O)NCc1cccc(OC)c1	84
